From PubChem BioAssay AID720709 (National Center for Advancing Translational Sciences (NCATS), 2013)
In all, about 360,000 compounds went through this assay and about 520 (0.14%) were called active. Inconclusive results (about 3%) are left out. Many of the other results were omitted from the sample, so actives are more common in it than they were. Unmarked numbers belong to inactive results. Calls come from the whole dose curve; as a rule, active = well fitted inhibition curve with a large enough effect; inconclusive = small, poorly fitted or top-dose-only effect; inactive = no such curve, though single readings can be large or run the other way.

Target: Rap guanine nucleotide exchange factor 3 (Homo sapiens) (UniProt O95398)
Test: qHTS for Antagonist of cAMP-regulated guanine nucleotide exchange factor 3 (EPAC1): primary screen; note: nearly all actives have a fitted effect of over 50% in size;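 for activity change, negative = inhibition: plate controls were vehicle for no effect and positive control for full effect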
Settings: EPAC1 GEF assay, Rap1b-BODIPY-GDP exchange fluorescence; series mostly up to 115 µM; activity change, negative = inhibition: at the top concentration
Description: In multi-cellular eukaryotic organisms, the effects of cAMP are transduced by two ubiquitously-expressed intracellular cAMP receptors, the classic protein kinase A/cAMP-dependent protein kinase (PKA/cAPK) and the more recently discovered exchange protein directly activated by cAMP/cAMP-regulated guanine nucleotide exchange factor (EPAC/cAMP-GEF). Both PKA and EPAC are ubiquitously expressed in all tissues, and an increase in intracellular cAMP levels will lead to the activation of both PKA and EPAC. Therefore, careful dissections of the individual role and relative contribution of EPAC and PKA within the overall cAMP signaling in various model systems are critical for further elucidating the mechanism of cAMP signaling. To date no EPAC-specific antagonists and agonist, as well as isoform-specific agonists have been reported, and developing EPAC-specific pharmacological probes to determine the physiological functions that EPAC play in the overall cAMP-mediated signaling remains a major challenge within the research field. Furthermore, identified regulators of EPAC may lead to new mechanism-based therapeutic strategies specifically targeting the EPAC / cAMP-signaling components as EPAC has been implicated to play important roles in major human pathological conditions such as diabetes, heart disease, and cancer. This qHTS will be used to screen the Molecular Libraries Small Molecule Repository (MLSMR) as a concentration-titration series using the NCGC unique quantitative screening (qHTS) platform to find inhibitors for EPAC1. In addition, this assay will also be used as a counterscreen for the EPAC2 qHTS. This fluorescent based assay is developed and validated for EPAC1 that measures exchange using EPAC effector Rap1 complex with BODIPY-GDP, a GDP analog with a tethered fluorophores. Inhibitors are identified by monitoring the change in fluorescence signal as the exchanged free BODIPY-GDP has a reduced fluorescence compared to Rap1-bound BODIPY-GDP. Decrease in signal (inhibition) is the desired outcome for the EPAC1 antagonist while no activity in this assay is desired for the EPAC2 antagonist counterscreen. de Rooij, J., Zwartkruis, F. J., Verheijen, M. H., Cool, R. H., Nijman, S. M., Wittinghofer, A., and Bos, J.L. (1998) Nature 396, 474-477 [2] Kawasaki, H., Springett, G. M., Mochizuki, N., Toki, S., Nakaya, M., Matsuda, M., Housman, D. E., and Graybiel, A. M. (1998) Science 282, 2275-2279 NIH Chemical Genomics Center [NCGC] NIH Molecular Libraries Probe Centers Network [MLPCN] MLPCN Grant: NS066510 Assay Submitter (PI): Xiaodong Cheng, The University of Texas, Medical Branch
Briefly, three uL of reagents (100 nM EPAC1, 250 nM RAP1B-BODIPY-GDP, 50 uM GDP) were dispensed into a 1536-well Greiner black solid-bottom medium binding assay plate. Controls and test compounds (23 nL) were transferred to the plate via a Kalypsys pin tool equipped with a 1536-pin array. The plates were centrifuged at 1,000 rpm for 15 seconds followed by 5 minute incubation at room temperature. The assay plates were read at 5 minute intervals for 30 minutes in the ViewLux plate reader using 480nm excitation and 540nm emission filters. The results were normalized to the […] positive control ATA and DMSO.
Potency is the fitted concentration of half-maximal effect.

Chain of Rap guanine nucleotide exchange factor 3 (Homo sapiens) (O95398 whole entry, looked up): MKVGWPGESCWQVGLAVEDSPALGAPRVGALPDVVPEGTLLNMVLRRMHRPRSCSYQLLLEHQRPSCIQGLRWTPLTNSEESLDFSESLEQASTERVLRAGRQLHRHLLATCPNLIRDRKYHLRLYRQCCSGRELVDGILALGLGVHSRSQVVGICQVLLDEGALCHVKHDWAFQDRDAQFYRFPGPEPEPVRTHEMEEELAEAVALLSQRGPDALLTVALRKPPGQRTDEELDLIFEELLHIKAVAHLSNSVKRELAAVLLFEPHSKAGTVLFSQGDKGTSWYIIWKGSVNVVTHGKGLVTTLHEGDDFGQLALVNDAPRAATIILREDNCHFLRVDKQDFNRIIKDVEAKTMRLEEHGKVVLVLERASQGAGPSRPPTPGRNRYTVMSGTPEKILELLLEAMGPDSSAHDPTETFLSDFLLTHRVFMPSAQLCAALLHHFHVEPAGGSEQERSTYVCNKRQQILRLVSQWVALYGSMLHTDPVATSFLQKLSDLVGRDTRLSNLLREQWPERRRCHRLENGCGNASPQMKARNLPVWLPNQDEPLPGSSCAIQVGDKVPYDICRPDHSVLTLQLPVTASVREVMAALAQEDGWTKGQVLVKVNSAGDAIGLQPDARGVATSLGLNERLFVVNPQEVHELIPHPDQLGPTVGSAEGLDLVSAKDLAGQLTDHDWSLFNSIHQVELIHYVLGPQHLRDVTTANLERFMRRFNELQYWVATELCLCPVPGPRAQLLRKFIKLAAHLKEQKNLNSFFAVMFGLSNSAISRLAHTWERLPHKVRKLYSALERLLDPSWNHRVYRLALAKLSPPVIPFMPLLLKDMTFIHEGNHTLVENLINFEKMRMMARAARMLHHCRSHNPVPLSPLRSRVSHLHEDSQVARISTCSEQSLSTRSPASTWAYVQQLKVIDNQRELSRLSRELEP

Structure (SMILES)	activity change, negative = inhibition	Potency
CCC(C(=O)NCc1ccccc1)n1c(Cc2cc(F)cc(F)c2)nc2ccccc21 (centres undefined)	-11.9%	–
COC(=O)C1(C(=O)OC)C[C@H](c2ccccc2)N(Cc2ccccc2OC)[C@@H]1c1ccccc1	-3.05%	–
COC(=O)C[C@@H]1C=C[C@@H](NC(=O)c2ccc3c(c2)OCO3)[C@@H](CO)O1	-14.3%	–
Cc1c(C(=O)OCC(=O)N2CCCC2=O)oc2ccccc12	–	79.4 µM (active)
CCCCc1c(-c2ccc(Cl)cc2)ncn1CCc1ccccc1OC	-17.1%	–
CC(C)C1C(=O)N(Cc2cn(CCC3OCCO3)nn2)CCS(=O)(=O)N1Cc1ccc(-c2ccccc2C(F)(F)F)cc1 (centres undefined)	-16.9%	–
COC(=O)C[C@@H]1C=C[C@@H](NS(=O)(=O)c2cccc(OC)c2)[C@@H](CO)O1	-27.2%	–
COc1ccc(C2=NN(C(=O)c3ccccc3C(=O)O)C(c3ccccc3O)C2)cc1 (centres undefined)	1.95%	–
O=S1(=O)CC(N2CCN(CCO)CC2)CN1Cc1cn(Cc2ccc(Cl)cc2)nn1 (centres undefined)	-10.3%	–
COc1cc(OC)cc(C2=Cc3ccccc3C(CC(=O)c3ccco3)N2c2ccc(-c3cnc(OC)nc3)cc2)c1 (centres undefined)	-2.98%	–
Cc1ccc(C(=O)Nc2c(-c3ccccc3)[nH][nH]c2=O)cc1	-14.8%	–
COC(=O)[C@]12CCCCC=C1N(Cc1ccccc1)C(=O)[C@H](CC(=O)NCc1ccc(C)o1)C2	-8.27%	–
Cc1cccc(C)c1-n1nnnc1C1(C)CCC(=O)N1CCOc1ccccc1 (centres undefined)	14.7%	–
CCN(CC)CCN(C)C(c1ccnc2ccccc12)c1nnnn1-c1ccc2c(c1)OCCO2 (centres undefined)	-3.49%	–
CCCCN1C(=O)C(CC(=O)NCc2cccs2)CC(C(=O)N2CCCCCC2)=C1C (centres undefined)	3.73%	–
COc1ccc(C(=O)C(OP(=O)(OC)OC)c2ccccc2OC)cc1 (centres undefined)	-3.79%	–
CC(C)OC(=O)CC(=O)CC(O)c1cccc([N+](=O)[O-])c1 (centres undefined)	10.8%	–
CC(C)c1cc(Cn2c3ccccc3c(=O)n2C(C)Cn2cc(C3CC3)nn2)on1 (centres undefined)	-18.3%	–
O=c1ccc2c(-c3ccccc3S(=O)(=O)O)c3ccc(O)c(O)c3oc-2c1O	–	56.2 µM (active)
Fc1cccc(Cc2c(-c3cccc(Cl)c3)nc3ccc(Br)cn23)c1	-9.71%	–
CCOC(=O)c1ccc(-c2ccc3ncnc(N(C)Cc4sccc4C)c3c2)o1	-20.6%	–
CC1Cc2[nH][nH]c(=O)c2C(C2CCCC2)O1 (centres undefined)	-1.95%	–
CCCCC[C@H](C)N1C[C@@H](COCc2ccccc2)Oc2cc(N3CC[C@@H](N(C)C)C3)ccc2S1(=O)=O	-13.4%	–

Structure (SMILES)	activity change, negative = inhibition	Potency
CCOC(=O)N1C(=O)C[C@](Sc2ccc(C)cc2)(C(=O)OC)[C@H]1c1ccccc1	-13.4%	–
CCOC(=O)N1CCN(C(=O)C[C@@H]2C[C@@]3(C(=O)OC)CC(C)(C)CC=C3N(Cc3ccco3)C2=O)CC1	12.7%	–
COc1ccc(C2OC(CCc3ccccc3)Cc3[nH]c(=S)[nH]c(=O)c32)cc1 (centres undefined)	-21.1%	–
CC(=O)CSc1nc(CCc2ccccc2)c(C#N)c(=O)[nH]1	-14.8%	–
CCOC(=O)c1c(C)[nH]c(C(=O)OCC(=O)N2CCCC2=O)c1C	-3.83%	–
C=CCC[C@@H](CCCCC)OC(=O)/C=C/[C@@H](O)[C@H](O)C[C@H](O)CC=C	-3.19%	–
Cc1cccc(C)c1NC(=O)C(c1ccc(C(F)(F)F)cc1)n1c(=O)c(-c2ccco2)nc2ccccc21 (centres undefined)	-14.7%	–
CCCCCc1c(Cc2ccccc2)ncn1CCc1ccccc1OC	-18.1%	–
CC1(C(=O)Nc2ccc3c(c2)OCCO3)CSCC(=O)N1CCOc1ccccc1 (centres undefined)	9.55%	–
COC(=O)[C@@]12C[C@@H](CC(=O)N3CCCCC3)C(=O)N(Cc3ccc4c(c3)OCO4)C1=CCC(C)(C)C2	5.33%	–
Cc1ccc(-c2c(N)nc3ncccn23)cc1	-8.75%	–
CC(C)C[C@H]1CNC(=O)C(=O)N1C[C@H]1CCCN1C[C@H](Cc1ccc(O)cc1)N1C[C@H](CC(C)C)N(CC2CCCCCC2)C(=O)C1=O	-10.1%	–
COc1cccc(/C=C(/CC(=O)Nc2ccc(N3CCOCC3)cc2)c2nc3ccccc3s2)c1	0.722%	–
CCCCc1c(-c2ccc(Br)cc2)ncn1CCc1ccccc1OC	-8.85%	–
CCCCCn1nnnc1-c1nc2cc3ccccc3cc2[nH]c1=O	-10.4%	–
COC(=O)[C@@]12C[C@@H](CC(=O)NCCCCc3ccccc3)C(=O)N(CCc3ccc(OC)c(OC)c3)C1=CCC(C)(C)C2	-23.2%	–
CCCCCCN1CCN(C2CN(Cc3cn(CCCCCC)nn3)S(=O)(=O)C2)CC1 (centres undefined)	-19.2%	–
COC(=O)C[C@H]1C=C[C@H](NC(=O)c2ccc(F)cc2)[C@@H](CO)O1	-26.1%	–
CCOc1ccc(C(=O)Nc2ccc(S(=O)(=O)Nc3cc(C)on3)cc2)cc1	-4.54%	–
O=C(NCc1ccccn1)[C@@H]1CCCN1C(=O)[C@@H]1CCCN1C(=O)c1ccccc1	-19.8%	–
CCCCC[C@H](C)N1C[C@@H](COCc2ccccc2)Oc2cc(N3CCC[C@@H]3CO)ccc2S1(=O)=O	10.1%	–
CCOc1ccc(Br)cc1S(=O)(=O)Nc1ccc(S(=O)(=O)Nc2cc(C)on2)cc1	–	39.8 µM (active)
CC(C)C[C@H]1CNC(=O)C(=O)N1C[C@@H]1CCCN1C[C@H](Cc1ccccc1)N1C[C@H](CC(C)C)N(CC2CCCCCC2)C(=O)C1=O	18.3%	–

Structure (SMILES)	activity change, negative = inhibition	Potency
CC1(C)OC(=O)C2=C(C[C@@H](C3CCCCC3)O[C@@H]2c2ccc(Cl)cc2)O1	-25.4%	–
O=C(CCc1ccccc1Cl)Nc1ccc(S(=O)(=O)Nc2nccs2)cc1	-9.94%	–
CCOc1ncccc1C(=O)NNC(=O)c1cccc(S(=O)(=O)Nc2ccccc2OC)c1	11.9%	–
O=C(OC1CC2CC1[C@H]1CCCCN1C2=O)N1CCOCC1 (some centres undefined)	2.08%	–
CO[C@@H]1CN(C)C(=O)c2cc(NC(=O)Nc3cc(F)ccc3F)ccc2OC[C@H](C)N(C(=O)c2ccccn2)C[C@@H]1C	-5.4%	–
CN1CCN(c2ccc3c(c2)OC[C@H](Cc2ccccc2)NS3(=O)=O)CC1	-10.2%	–
C=C1C(=O)OC2C1CCC(C)=CCCC1(C)OC21 (centres undefined)	-16.4%	–
Cc1ccc(S(=O)(=O)N[C@H](CO)C(C)C)cc1	-3.21%	–
O=C(O)CC/C(=C\c1cc2c(cc1Br)OCO2)c1nc2ccccc2s1	-2.3%	–
CCCNC(=O)C[C@@H]1CC[C@@H]2[C@H](COC[C@H](O)CN2C(=O)c2cc(Cl)cc(Cl)c2)O1	-0.835%	–
CCCCn1nnnc1C(c1cc2ccccc2o1)N(C)Cc1ccc(Cl)c(Cl)c1 (centres undefined)	7.34%	–
Cc1ccc(S(=O)(=O)N2CCC(=O)N([C@H](COCc3ccccc3)C(C)C)CC2)cc1	9.8%	–
CCc1nnc(NS(=O)(=O)c2ccc(NC(=S)NC(=O)/C=C/c3cccs3)cc2)s1	–	35.5 µM (active)
CCCCOCCCNC(=O)C[C@@H]1C[C@@]2(C(=O)OC)CCCCC=C2N(CCC2=CCCCC2)C1=O	-20.6%	–
COc1ccc(OC)c(CN2C(=O)CCC2(C)c2nnnn2Cc2ccccc2)c1 (centres undefined)	38.3%	–
O=C1NC[C@H](CCCCN2C[C@H](Cc3ccc(O)cc3)N(CCc3ccccc3)C(=O)C2=O)N(CCc2ccccc2)C1=O	-12.9%	–
N#Cc1ccc(-c2nc3c(Cl)cc(C(F)(F)F)cn3c2Cc2ccccc2C(F)(F)F)cc1	-5.26%	–
CCCCCCN1CCN(C2CN(Cc3cn(Cc4ccc(F)cc4)nn3)S(=O)(=O)C2)CC1 (centres undefined)	-0.786%	–
Nc1[nH]c(C(=O)c2ccccc2)c(-c2ccncc2)c1C(=O)NCc1cccc2ccccc12	7.33%	–
O=C(Nc1ccc(S(=O)(=O)Nc2nccs2)cc1)c1cc(-c2ccncc2)nc2ccccc12	–	79.4 µM (active)
COC(=O)C[C@@H]1C=C[C@@H](NC(=O)c2cccnc2)[C@@H](CO)O1	-6.55%	–
C#CCOCCOCCOCCNc1nc(N2CCN(C(=O)CCCCCCCCCCNC(=O)[C@H]([C@@H](C)CC)n3cc(CCCCN=C(N)N)nn3)CC2)nc(N2CCN(C(=O)CCCCCCCCCCNC(=O)[C@H](CO)n3cc(CCCSC)nn3)CC2)n1	–	44.7 µM (active)
CCOC(=O)[C@]12CCCC=C1N(CCC1=CCCCC1)C(=O)[C@H](CC(=O)N1CCN(C(=O)c3ccco3)CC1)C2	1.32%	–

Structure (SMILES)	activity change, negative = inhibition	Potency
COC(=O)[C@@]1(Sc2ccc(C)cc2)CC(=O)N(c2cccc(SC)c2)[C@@H]1c1ccccc1	-16%	–
CC(C)(C)NC(=O)C(CCc1ccccc1)n1c(=O)c(-c2ccccc2)nc2ccccc21 (centres undefined)	-7.46%	–
CC(C)(C)CC(=O)Nc1nc(C(N)Cc2ccc(C(F)(F)F)cc2)cs1 (centres undefined)	12.1%	–
CC1(C(=O)NCc2ccccc2)CSCC(=O)N1CCCn1ccnc1 (centres undefined)	0.234%	–
CCC(C(=O)Nc1c(C)cccc1C)n1c(-c2cc(C)cs2)nc2ccccc21 (centres undefined)	-5.26%	–
O=C1Nc2ccccc2NC(c2ccc3c(c2)OCO3)=C1N(Cc1ccc(F)cc1)C(=O)c1ccco1	-26.5%	–
CC1CN(C(=O)c2ccccc2NS(=O)(=O)c2cccc([N+](=O)[O-])c2)CC(C)O1 (centres undefined)	-6.5%	–
CCOC(=O)[C@]12CCCC=C1N(CCC1=CCCCC1)C(=O)[C@H](CC(=O)N1CCSCC1)C2	-11.1%	–
Cc1ccc(S(=O)(=O)NCCC(=O)NNC(=O)C2COc3ccccc3O2)cc1 (centres undefined)	8.04%	–
CCCNC(=O)c1cc2c(c(-c3cccc(-c4ccc(C#N)cc4)c3)n1)[C@@H](CCO)N(C(=O)CC)C2	-12.9%	–
COc1ccc(CC(N)c2csc(NC(=O)Nc3ccc(C(C)C)cc3)n2)cc1 (centres undefined)	-15.8%	–
O=C(C[C@H]1CC[C@H]2[C@@H](COC[C@H](O)CN2C(=O)c2ccccn2)O1)N1CCN(c2ccccc2)CC1	10.9%	–
CCCCNC(=O)C[C@@H]1C[C@@]2(C(=O)OCC)CCC=C2N(Cc2cccc3ccccc23)C1=O	5.54%	–
Cc1[nH]c2ccccc2c1C(=O)c1cc([C@H](NC(=O)OC(C)(C)C)C(C)C)sc1N	-13.3%	–
C[C@@H]1CC2=C(C(=O)OC(C)(C)O2)[C@@H](C2CC2)O1	3.98%	–
Oc1c(Cl)cc(Cl)c(Cl)c1Cc1c(O)c(Cl)cc(Cl)c1Cl	–	70.8 µM (active)
CCOC(=O)[C@]12CCC=C1N(Cc1cccc3ccccc13)C(=O)[C@H](CC(=O)NCc1cccc(C(F)(F)F)c1)C2	-22.9%	–
CC(=O)N1Cc2cc(C(=O)NCc3cccc(F)c3)nc(-c3cccc(C4=CCCC4)c3)c2[C@H]1CCO	-4.59%	–
Cc1ccc(Cc2c(-c3ccc(Cl)cc3)nc3c4ccccc4ccn23)cc1	10.1% [at 57.5 µM]	–
O=C(NC1CCCC1)C1c2ccccc2OCC(=O)N1Cc1ccccc1 (centres undefined)	-15.9%	–
